CYP2C19 activ = human CYP2C19 activators, primary screen, biochemical, luminescence; Cytochrome P450 2C19 (Homo sapiens), P33261; recombinant CYP2C19, luciferin-H EGE luminescence; stronger effect = higher value; 0 = fully inhibited enzyme, 1 = untreated enzyme; activation factor at 5 µM; 96,000 tested, under 10 active; AID 1025, 2008;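 active means activation factor of at least 2 at 5 µM in the primary screen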;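 further: 0 = wells with 2.5 mM tranylcypromine and 1 = vehicle-only wells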
cytoskel mod = modifiers of F-actin cytoskeleton organization, primary screen, imaging, HUVEC, phalloidin staining, high-content imaging. HUVEC TNFa F-actin phalloidin imaging. 91,000 compounds, 0.18% hits. inhibition, % at 2 µM. AID 836, 2007;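 active means inhibition above the batch mean plus 3 SD and confirmed as a hit by visual image inspection, cut at about 30% in these data, passing the limit was not always enough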
CYP2C9 inhib = blockers of cytochrome P450 2C9 activity – biochemical, luminescence, ADME assay, primary screen; CYP2C9 Supersomes, luciferin-H conversion; inhibition, % at 5 µM; 96,000 compounds, 20% hits; P11712;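 active means blocking of liver enzyme CYP2C9 beyond about 50% at 5 µM, limit read from the data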
Target sequence (P11712 whole entry, looked up): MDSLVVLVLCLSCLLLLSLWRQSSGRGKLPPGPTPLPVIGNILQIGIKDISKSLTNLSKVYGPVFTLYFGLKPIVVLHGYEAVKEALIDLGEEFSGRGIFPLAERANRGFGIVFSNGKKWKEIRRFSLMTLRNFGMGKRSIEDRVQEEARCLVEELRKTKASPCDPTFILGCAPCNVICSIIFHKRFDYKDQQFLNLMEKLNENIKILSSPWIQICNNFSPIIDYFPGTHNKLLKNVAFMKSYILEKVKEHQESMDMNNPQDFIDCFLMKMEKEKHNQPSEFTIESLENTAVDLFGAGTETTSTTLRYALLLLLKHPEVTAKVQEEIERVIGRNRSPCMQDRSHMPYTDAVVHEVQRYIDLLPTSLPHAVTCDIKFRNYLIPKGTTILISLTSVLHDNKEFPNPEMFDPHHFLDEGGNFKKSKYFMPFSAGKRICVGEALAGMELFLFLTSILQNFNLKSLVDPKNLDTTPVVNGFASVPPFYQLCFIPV
E-sel TNF inh = E-selectin induction blockers in HUVEC – imaging, immunofluorescence, high content, primary screen; HUVEC TNFa-induced E-selectin immunofluorescence; inhibition, % at 2 µM; AID 1246, 2008; 120,000 compounds, 0.71% hits;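 active means inhibition above the batch mean plus 3 SD, and confirmed as a hit on visual image review, cut at about 43% in these data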;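 further: 0% = TNF-stimulated DMSO wells and 100% = unstimulated control wells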
CYP2C9 act = human CYP2C9 activators, primary screen, biochemical, luminescence | Cytochrome P450 2C9 (Homo sapiens), P11712 | recombinant CYP2C9, luciferin-H conversion; stronger effect = higher value; factor 1 = untreated enzyme, 0 = blocked | activation factor at 5 µM | 96,000 compounds, 1.4% hits | AID 1024, 2008;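 active means activation factor of 2 or more for CYP2C9 at a 5 µM dose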;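 further: 0 = sulfaphenazole-blocked wells and 1 = vehicle-only wells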
CYP2C19 inhib = blockers of cytochrome P450 2C19 activity – biochemical, luminescence, ADME assay, primary screen; AID 778, 2007; 96,000 compounds, 21% hits; CYP2C19 Supersomes, luciferin-H EGE luminescence, 30 min; P33261; inhibition, % at 5 µM;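 active means CYP2C19 inhibition above a set limit at 5 µM in the primary screen, cut at about 50% in these data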;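 further: plate controls were negative control wells for no effect and 2.5 mM tranylcypromine positive control for full effect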
Starred values were filed as active, the others as inactive; nt = no result shown. Hits are enriched below; roughly 22% of the tested compounds scored in any of these assays.

SMILES | CYP2C19 activ | cytoskel mod | CYP2C9 inhib | E-sel TNF inh | CYP2C9 act | CYP2C19 inhib
CCOc1cc(N2CCOCC2)c(OCC)cc1NC(=O)c1nc2nccc(C)n2n1 | 0.9 | nt | 7 | nt | 0.9 | 5
COc1ccc(C2=Nn3c(nnc3-c3ccc(OC)cc3)SC2)cc1 | 0.8 | 8 | 52* | 4 | 0.5 | 22
Cc1ccc(NNC(=O)C(O)(c2cccc(C(F)(F)F)c2)c2cccc(C(F)(F)F)c2)cc1 | nt | nt | nt | -12 | nt | nt
COc1ccc(/C=N/NC(=O)C(C)n2cnc3ccccc3c2=O)cc1OC (stereo not given) | nt | nt | nt | 96* | nt | nt
CCOC(=O)C1CCN(C(=O)CSc2n[nH]c(=O)[nH]c2=O)CC1 | 1.2 | 12 | -11 | -43 | 1.1 | -16
COc1cc(C#N)ccc1OCC(=O)c1ccc2c(c1)OCCO2 | 0.4 | 13 | -6 | -2 | 1.1 | 62*
CSc1nsc(SC)c1C(=O)N1CCN(S(=O)(=O)c2ccc(C)cc2)C1C(C)C (stereo not given) | nt | -11 | nt | -1 | nt | nt
O=C(Nc1ncn[nH]1)c1c(Cl)ccc(Cl)c1Cl | 0.1 | -7 | -37 | -22 | 1.4 | 88*
CC1(C)NC(=O)N(CCCOc2ccc(Br)cc2Cl)C1=O | 0.1 | -5 | 51* | -1 | 0.5 | 92*
CCOC(=O)c1sc(-c2ccccc2)cc1N | 0.1 | -2 | 80* | 29 | 0.2 | 90*
COc1ccccc1CNC(=O)CSc1nc(N)c(C#N)c(-c2cccs2)c1C#N | 0.9 | -2 | -1 | nt | 1 | 9
O=C(NCCc1csc(-c2ccccc2)n1)c1cccs1 | 1 | 12 | 74* | -1 | 0.3 | -4
Cc1nnc(SCc2nc3ccccc3s2)n1N | nt | nt | nt | -20 | nt | nt
Cc1ccc(N=c2sc(C)c(C)n2C)cc1 | nt | nt | nt | -4 | nt | nt
COc1ccccc1CC(=O)Nc1ccc(-c2noc(COc3ccc(Br)cc3)n2)cc1 | 1 | -11 | 3 | 8 | 1 | 1
CC(=O)Nc1nc(-c2ccccc2)nc(-c2ccccc2OC(C)=O)n1 | 0.6 | nt | 41 | -34 | 0.6 | 36
COc1cc2[nH]c(=O)n(CCCCCC(=O)N3CC=C(c4ccccc4)CC3)c(=O)c2cc1OC | 0.2 | 11 | 61* | -45 | 0.4 | 83*
Fc1cccc(CSc2ncnc3c2oc2ccccc23)c1 | 1 | -23 | 6 | -10 | 0.9 | 4
CC(=O)Nc1ccccc1OCC(=O)NC(C)c1ccc(F)cc1 (stereo not given) | nt | nt | nt | 22 | nt | nt
CCCCN1C(=O)CC(Nc2ccc(CC)cc2)C1=O (stereo not given) | 0.2 | -5 | 22 | 1 | 0.8 | 77*
O=S1(=O)NC2CCCCCN2c2ccc(F)cc21 (stereo not given) | 0.7 | -16 | 6 | 28 | 0.9 | 25
Cc1ncc([N+](=O)[O-])n1CCOC(=O)c1cc(Cl)cc(Cl)c1N | nt | nt | nt | -29 | nt | nt
COc1ccc(NC(=O)C2CC(=O)OC23CCOC(C)(C)C3)cc1 (stereo not given) | 0.4 | nt | 15 | -8 | 0.8 | 57*
COC(=O)C(NC(=O)c1ccccc1Cl)(Nc1ncc(S(=O)(=O)c2ccc([N+](=O)[O-])cc2)s1)C(F)(F)F (stereo not given) | 1 | -4 | 87* | 23 | 0.1 | 3
COc1ccc(NC(=O)c2cc3n(n2)C(C(F)(F)F)CC(c2ccc4c(c2)OCO4)N3)cc1OC (stereo not given) | nt | -22 | nt | 7 | nt | nt
SMILES | CYP2C19 activ | cytoskel mod | CYP2C9 inhib | E-sel TNF inh | CYP2C9 act | CYP2C19 inhib
COC(=O)C1=C(C)N(C)C(C)=C(C(=O)OC)C1c1ccc(F)c(Br)c1 | 0.4 | -10 | 94* | -9 | 0.1 | 65*
CC1(C)Cc2noc(N)c2C(C)(C)N1OC(=O)c1cccs1 | 0 | -3 | 83* | 7 | 0.2 | 98*
Cc1nc2ccc(N)cc2c(=O)n1Cc1ccc(Cl)cc1 | 0 | -13 | 84* | 21 | 0.2 | 99*
O=C(Oc1ccccc1)c1ccc(-n2cnnn2)cc1 | 0.3 | -8 | 22 | nt | 0.8 | 69*
CCOc1ccc2nc(NC(=O)CN3CCC(n4nnc5cc(F)ccc54)CC3)sc2c1 | 0.2 | 35 | 86* | nt | 0.1 | 80*
CCc1nnc(NC(=O)CSc2ncc(-c3ccccc3)n2CC)s1 | 0.2 | -24 | 72* | -4 | 0.3 | 76*
CC1CCN(C(c2ccc(N(C)C)cc2)c2nnnn2C(C)(C)C)CC1 (stereo not given) | 0.4 | nt | 23 | 38 | 0.8 | 60*
O=C1/C(=C\c2cccnc2)CCc2ccccc21 | 0.3 | 25 | 28 | -10 | 0.7 | 75*
COc1ccc(OC)c(CNC(=O)C2CCN(C(=O)N(C)C)CC2)c1 | 0.9 | nt | -31 | -1 | 1.3 | 12
Cc1ccc2oc(-c3cccc(NC(=O)/C=C/c4cccc([N+](=O)[O-])c4)c3C)nc2c1 | nt | nt | nt | -26 | nt | nt
CC(C)OCCCn1c(=N)c(C(N)=S)cc2c(=O)n3ccccc3nc21 | 0.2 | -67 | 25 | -23 | 0.8 | 79*
CCn1c(-c2ccc3[nH]c(C)c(C)c3c2)n[nH]c1=S | 0.2 | -43 | 90* | -17 | 0.1 | 78*
CCOC(=O)C1C(=O)NC(N2CCOCC2)=NC1C(C)C (stereo not given) | 1.1 | 1 | -8 | 0 | 1.1 | -12
O=c1[nH]c2cc3c(cc2cc1C(c1nnnn1Cc1ccccc1)N1CCCc2ccccc21)OCO3 (stereo not given) | nt | 22 | nt | 13 | nt | nt
CN1CCN(CCCNC(=O)c2cc3c(=O)n(C)c4ccccc4c3s2)CC1 | 1 | -7 | -5 | 0 | 1 | -1
COc1cccc(C2CC(c3cccc(Br)c3)n3ncnc3N2)c1 (stereo not given) | 0.4 | 1 | 37 | nt | 0.6 | 64*
CC(=O)C1=C(C)NC(C)=C(C(C)=O)C1c1ccc(-c2ccccc2Cl)o1 | 0.1 | -17 | 97* | nt | 0 | 86*
CCCCCOc1ccc(C(=O)OCC(=O)Nc2cc(C)c(C)cc2[N+](=O)[O-])cc1 | nt | nt | nt | -7 | nt | nt
COc1ccc(-c2ccc(C#N)c(SCC(=O)Nc3sc4c(c3C#N)CCC4)n2)cc1OC | 0.6 | -30 | 98* | -2 | 0 | 42
Clc1ccc(CN2CCC(c3nc4ccc(Cl)cc4[nH]3)CC2)cc1 | 0.5 | -20 | 47 | nt | 0.5 | 47
Cc1cc(F)ccc1NCc1cc2c(cc1[N+](=O)[O-])OCO2 | 0.7 | -22 | 2 | nt | 1 | 28
Cc1oc(-c2ccccc2F)nc1CS(=O)(=O)CC(=O)N1CCCCCC1 | 0.7 | -2 | 81* | nt | 0.2 | 28
COc1cccc2cc(C(=O)N(Cc3ccccc3)CC3CCCO3)c(=O)oc12 (stereo not given) | nt | -16 | nt | 15 | nt | nt
COc1ccc(S(=O)(=O)NC2CC3CCC2C3)cc1Cl (stereo not given) | 0.5 | 8 | -60 | -6 | 1.6 | 47
COc1cc(C)c(S(=O)(=O)Nc2ccc(CC(=O)O)cc2)cc1C | nt | -6 | nt | -23 | nt | nt
CCCc1nc2ccccc2c(C(=O)OCC(=O)Nc2ccc(S(=O)(=O)N3CCOCC3)cc2)c1CC | 0.9 | 0 | 76* | 12 | 0.2 | 8

Bioassay records as filed in PubChem.
